Source: PubChem BioAssay (several laboratories)
Only some compounds are listed: those with a hit (about 27% of all), similar ones and a draw of the others.
CYP2C19 act = cytochrome P450 2C19 (human) activation; recombinant CYP2C19, luciferin-H EGE luminescence; hits give high values; 0 = fully inhibited enzyme, 1 = untreated enzyme; activation factor at 5 µM; 96,000 tested, under 10 active;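 active = activation factor of at least 2 at 5 µM in the primary screen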
Cav32 inh = blocks human Cav3.2 T-type calcium channel; B-score at 10 µM; O95180; AID 449739; 4% of 100,000 active; Cav3.2-expressing cells, Fluo-4 calcium fluorescence FDSS; hits give low values;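 active = single-dose well whose peak fluorescence ratio is a statistical outlier from its plate by either plate-standardised score or position-corrected B-score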
CYP2C19 inh = human CYP2C19 inhibition; P33261; CYP2C19 Supersomes, luciferin-H EGE luminescence, 30 min; inhibition, % at 5 µM; 21% of 96,000 active; AID 778;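 active = CYP2C19 inhibition above a set limit at 5 µM in the primary screen, cut at about 50% in these data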
Pyk2 oligo antag = antagonists of human Pyk2 oligomerization; 0.83% of 99,000 active; Q293 cells, Pyk2 FERM NanoBiT luminescence; hits give low values; z-score (the deposit names both 25 µM and 10 µM); Q14289;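 active = Z-score of -3 or lower, scaled per plate to the spread of control and sample wells; inactive = z-score above -3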;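 note: negative z-score means lost luminescence so less FERM oligomerization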
CYP2C9 activ = increases human cytochrome P450 2C9 activity; P11712; recombinant CYP2C9, luciferin-H conversion, luminescence; hits give high values; factor 1 = untreated enzyme, 0 = blocked; activation factor at 5 µM; 1.4% of 96,000 active; AID 1024;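 active = activation factor of 2 or more for CYP2C9 at a 5 µM dose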
CYP2C9 inhib = inhibitors of human CYP2C9. P11712. CYP2C9 Supersomes, luciferin-H conversion, luminescence. inhibition, % at 5 µM. 20% of 96,000 active. AID 777;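 active = blocking of liver enzyme CYP2C9 beyond about 50% at 5 µM, limit read from the data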
Each line names hits and unclear results; the compound was inactive in the other large screens.

Cc1cc(S(=O)(=O)N2CCCC2C(=O)N2CCOCC2)c(C)cc1Cl (stereo unspecified)	CYP2C19 inh 63, CYP2C9 activ 3
CCOC(=O)C[C@H]1c2ccccc2S(=O)(=O)N1c1cccc(OC)c1	none (no result: CYP2C19 act, CYP2C19 inh, Pyk2 oligo antag, CYP2C9 activ, CYP2C9 inhib)
O=C(NCCCn1ccnc1)c1cn(-c2ccccc2)nc1-c1ccccc1	CYP2C19 inh 64, CYP2C9 inhib 94
COC(=O)c1ccc(C2C(C(=O)OC(C)C)=C(C)N=C3SCCC(=O)N32)cc1 (stereo unspecified)	none (no result: Cav32 inh, Pyk2 oligo antag)
CC1c2nc3ccccc3n2C(CC(=O)NCc2ccccn2)C(=O)N1Cc1ccccc1 (stereo unspecified)	CYP2C19 inh 80.4
N#Cc1nc(Cc2cccc3ccccc23)oc1NCCN1CCCCC1	none
CCN(C(=O)c1sc(N)c(C#N)c1C)C1CCCCC1	CYP2C19 inh 59
O/N=C1\CC/C(=N\O)c2nn(-c3ccc(Cl)cc3Cl)nc21	none
O=S(=O)(c1ccc(Cl)s1)N1CCN(Cc2ccccc2)CC1	CYP2C19 inh 84.3, CYP2C9 inhib 61.1 (no result: Cav32 inh)
CC1=C(C(=O)N(C)CCC#N)C2(CCCCC2)OC1=O	none (no result: Pyk2 oligo antag)
COc1cc(C(=O)NCc2nnc(SCC(=O)Nc3cc(C)cc(C)c3)o2)cc(OC)c1OC	none
COc1cc(CSc2ncn[nH]2)c(OC)cc1CSc1ncn[nH]1	CYP2C19 inh 62.3
CC(C)CC(=O)OC1C(N2CCOCC2)c2c(ccc(/C=C/C(=O)N3CCOCC3)c2O)OC1(C)C (stereo unspecified)	none (no result: CYP2C19 act, Cav32 inh, CYP2C19 inh, CYP2C9 activ, CYP2C9 inhib)
Cc1nnc(NC(=O)CSc2nc(C(C)C)nc3ccccc23)s1	CYP2C9 inhib 66.3
Nc1ccc(C#Cc2ccccc2)cc1	none
COC(=O)c1cc(NC(=O)C2COc3ccccc3O2)cc(C(=O)OC)c1 (stereo unspecified)	CYP2C19 inh 62.7, CYP2C9 inhib 72.6
Cc1ccc(C)c(N2CCN(c3nnnn3-c3ccccc3)CC2)c1	CYP2C19 inh 99, CYP2C9 inhib 91
CCN(CC(=O)Nc1ccc2c(c1)OCCO2)S(=O)(=O)c1cccs1	CYP2C19 inh 62.4, CYP2C9 inhib 84.6
CCC(C)NS(=O)(=O)c1ccc(OCC(=O)Nc2ccc3c(c2)OCO3)cc1 (stereo unspecified)	none
COc1ccc(COC(=O)NNC(=O)c2ccccc2Cl)cc1	CYP2C19 inh 71.6
O=S(=O)(N/N=C1\CC(c2ccccc2)Oc2ccccc21)c1ccccc1 (stereo unspecified)	Cav32 inh -7.66
CCC(C)NC(=O)NC(=O)N(C1CCCCC1)S(C)(=O)=O (stereo unspecified)	none
O=[N+]([O-])c1ccc(S(=O)(=O)CC2CSc3nc4ccccc4n32)cc1 (stereo unspecified)	none (no result: CYP2C19 act, Cav32 inh, CYP2C19 inh, CYP2C9 activ, CYP2C9 inhib)
O=C(CN1C(=O)CC(c2ccco2)Sc2ccccc21)Nc1ccc2c(c1)OCCO2 (stereo unspecified)	CYP2C19 inh 88.4
Cc1cccc(N(CC(=O)NC2CCCC2)C(=O)CCCC(=O)Nc2ccccn2)c1	CYP2C19 inh 78.1, CYP2C9 inhib 61.7
COc1ccc(O/C(=N\S(=O)(=O)c2ccccc2)c2ccccc2)cc1	none
NCCCC[C@H]1CNC(=O)C(=O)N1CCC12CC3CC(CC(C3)C1)C2	none (no result: CYP2C19 act, CYP2C19 inh, Pyk2 oligo antag, CYP2C9 activ, CYP2C9 inhib)
O=C1COc2ccc(C(=O)NCc3ccco3)cc2N1	none
O=C(CS(=O)(=O)c1ccccc1)Nc1nc(-c2ccccc2)cs1	Cav32 inh -4.92, CYP2C19 inh 75.6, CYP2C9 inhib 98.3
COC(=O)C1=CNC=C(C(=O)OC)C1c1ccc(Cl)cc1	CYP2C19 inh 75, Pyk2 oligo antag -3.8, CYP2C9 inhib 75
Cc1ccc(-c2nc(NC(=O)CSc3nnc(C)s3)ns2)cc1	CYP2C19 inh 65 (no result: Pyk2 oligo antag)
O=C(CSc1nnc(-c2ccccc2)o1)NC1CCCCC1	CYP2C19 inh 83.2
Cc1cccc(NC(=O)c2ccccc2C(=O)O)c1	none
CCOc1ccc2nc(SCC(=O)c3ccc(C)s3)sc2c1	CYP2C19 inh 51
O=C(Nc1ccccc1)c1ccc(CSc2ncccn2)cc1	none
CN(C)C(=O)Cn1c(SCC(=O)NCc2ccc3c(c2)OCO3)nc2ccccc21	none (no result: CYP2C19 act, CYP2C19 inh, CYP2C9 activ, CYP2C9 inhib)
C=CCN1C(c2ccc(OCC)cc2)=CS/C1=C(\C#N)c1nnc2n1CCCCC2	none
Cc1cc(NCCCN2CCOCC2)n2c(nc3ccccc32)c1C#N	CYP2C19 inh 51
COc1ccc(NC(=O)c2cccc(F)c2)cc1Cl	none (no result: Cav32 inh)
CCN(CC)c1nc(C)nc2c1cnn2CCc1ccccc1	CYP2C19 inh 97.2
CN(C)/C=C1\C(=O)N(c2ccc([N+](=O)[O-])cc2)N=C1c1ccccc1	none
O=C(CSc1nnc(-c2ccccc2)n1Cc1ccco1)Nc1ccc2c(c1)OCCO2	CYP2C19 inh 56, CYP2C9 inhib 55
CCCN1C/C(=C/c2cccc([N+](=O)[O-])c2)C(=O)/C(=C/c2cccc([N+](=O)[O-])c2)C1	CYP2C19 inh 61.4
CCN(C(=O)Cc1cccs1)c1nnc(-c2cccnc2)s1	CYP2C9 inhib 50.2
S=c1[nH]nc(-c2ccc3ccccc3n2)o1	CYP2C9 inhib 53.3
COc1ccc(Cl)cc1N(CC(=O)NC(C(C)C)C(C)C)S(C)(=O)=O	none (no result: CYP2C19 act, Cav32 inh, CYP2C19 inh, CYP2C9 activ, CYP2C9 inhib)
COc1ccc(NC(C)c2cc(Cl)ccc2O)cc1 (stereo unspecified)	CYP2C19 inh 58.4 (no result: Cav32 inh)
Cc1ccccc1-n1cnnc1SCC(=O)N1CCN(c2ccccc2)CC1	none
Cn1c(C(=O)N(Cc2ccccc2)Cc2cccs2)cc2sccc21	CYP2C9 inhib 73.2
CCOC(=O)CCn1c(=O)c2c(nc(Br)n2Cc2ccccc2)n(C)c1=O	CYP2C19 inh 60
COc1ccc(OC)c(NC(=O)C2CC(=O)N(c3ccc(Br)cc3)C2)c1 (stereo unspecified)	CYP2C19 inh 86, CYP2C9 inhib 84
CC(C)Oc1ccc(CNCC2(O)CCOC(C)(C)C2)cc1 (stereo unspecified)	none (no result: CYP2C19 act, CYP2C19 inh, CYP2C9 activ, CYP2C9 inhib)
CC(=O)COc1ccc2c3c(c(=O)oc2c1C)CCCCC3	CYP2C19 inh 83
CCOC(=O)C1CCN(C(=O)CCc2c(C)nc3cc(-c4ccccc4)nn3c2C)CC1	none (no result: Pyk2 oligo antag)
Cc1csc(NC(=O)Cc2coc3cc(C)c(C(C)C)cc23)n1	Cav32 inh -6.1
O=C(Nc1ccccc1C(=O)N1CCOCC1)c1ccncc1	none
O=S(=O)(c1ccc(NC2CCCCC2)cc1)N1CCOCC1	none
CN1C(C(=O)NCc2ccco2)CC2Cn3c(nc4cc5ccccc5cc43)C21 (stereo unspecified)	none (no result: CYP2C19 act, CYP2C19 inh, Pyk2 oligo antag, CYP2C9 activ, CYP2C9 inhib)
CN(C)C(CNS(=O)(=O)c1ccc(Br)cc1)c1cccnc1 (stereo unspecified)	none (no result: CYP2C19 act, CYP2C19 inh, CYP2C9 activ, CYP2C9 inhib)
CCOc1ccc(N(CC(=O)NC2CCCC2)S(=O)(=O)c2c(C)[nH]c(=O)[nH]c2=O)cc1	none (no result: Pyk2 oligo antag)
O=C(CSc1nnc(-c2cccs2)n1Cc1ccco1)Nc1ccc2c(c1)OCO2	CYP2C9 inhib 63
COc1ccc(Cc2nnc(SCC(=O)NCC3CCCO3)o2)cc1 (stereo unspecified)	none
CCN1C=C(Cc2ccccc2C)C2=C(C1)C(c1ccccc1C)C(C#N)=C(N)O2 (stereo unspecified)	CYP2C19 inh 85, CYP2C9 inhib 99
Oc1ccc(-c2[nH]ncc2-c2ccc(Cl)cc2)c(O)c1	CYP2C19 inh 92, CYP2C9 inhib 91
O=C(CCN1C(=O)C2(OCCO2)c2ccccc21)c1ccccc1	none
O=c1c2c(C(F)(F)F)cc(C(F)(F)F)nc2[nH]n1-c1ccccc1	CYP2C9 inhib 84
CCCCCC(=O)Nc1nc2ccccc2[nH]1	none (no result: CYP2C19 act, CYP2C19 inh, CYP2C9 activ, CYP2C9 inhib)
